Data: PubChem BioAssay (EPA / NIEHS)
Calls of active or inactive are those of the source. The calls were made as follows: active = hit-call score of the fitted dose curve at least 0.9, where 1 is the maximum; inconclusive = response in the unintended direction; inactive = score below 0.9.

assay: Tanguay_ZF_120hpf_MORT_legacy: (Legacy) Oregon State University Tanguay Lab 120 Hour Post-fertilization zebrafish Assay for Mortality (AID 2283633)
Method: Tanguay_ZF_120hpf_legacy is a whole embryo, multiplexed endpoint assay using zebrafish larvae exposed for 120 hours post fertilization on a 96-well plate.Tanguay_ZF_120hpf_MORT_legacy is one of one assay component(s) measured or calculated from the Tanguay_ZF_120hpf_legacy assay. It is designed to make measurements of embryonic mortality as detected with brightfield microscopy of developing zebrafish embryos.Data from the assay component Tanguay_ZF_120hpf_MORT_legacy was analyzed into 1 assay endpoints. This assay endpoint, Tanguay_ZF_120hpf_MORT_legacy, was analyzed in the positive analysis fitting direction relative to DMSO as the negative control and baseline of activity. Using a type of viability reporter, gain-of-signal activity can be used to understand changes in developmentals as they relate to the whole embryo. To generalize the intended target to other relatable targets, this assay endpoint is annotated to the embryonic mortality intended target family, where the subfamily is embryonic mortality.
Zebrafish husbandry: Tropical 5D wild-type adult zebrafish were housed in at an approximate density of 1000 per 100 gallon tank at the Sinnhuber Aquatic Research Laboratory, Oregon State University, Corvallis, OR. Each tank was kept at standard laboratory conditions of 28C on a 14-h light/10-h dark photoperiod in fish water consisting of reverse osmosis water supplemented with a commercially available salt (Instant Ocean). Spawning funnels were placed into the tanks the night prior, and embryos were collected and staged. To increase bioavailability, the chorion was enzymatically removed using pronase (63.6mg/ml, >/= 3.5U/mg, Sigma-Aldrich: P5147) at 4 hours post fertilization (hpf) using a custom automated dechorionator.Chemical exposures: Six hpf dechorionated embryos were placed 1 embryo per well in a 96-well plate prefilled with 90 ul of EM using automated embryo placement systems (AEPS). Ten microliters of each row of dilution plate 2 was added to 2 exposure plates. The final DMSO concentration used was 0.64% (vol/vol). Thirty-two embryos were also exposed to 5uM trimethyltin chloride (positive control). Plates were sealed to prevent evaporation and foil covered to reduce light exposure and kept in a 28C incubator. Embryos were statically exposed until 120 hpf. At 24 hpf, embryos were assessed for photomotor response using a custom photomotor response analysis tool (PRAT) and for developmental toxicity endpoints (MO24: mortality at 24 hpf, DP: developmental progression, SM: spontaneous movement, and NC: notochord distortion). At 120 hpf, locomotor activity was measured using Viewpoint Zebralab and assessed for 18 endpoints. Zebrafish acquisition and analysis program (ZAAP), a custom program designed to inventory, acquire, and manage zebrafish data, was used to collect developmental endpoints as either present or absent (i.e., binary responses were recorded). If mortality occurred for an embryo (at either 24 or 120 hpf), the non-mortality endpoints were not measured.

Structure (SMILES) | outcome
CN(C)CCOC(c1ccccc1)c1ccccc1 | inactive
CN(Cc1cnc2nc(N)nc(N)c2n1)c1ccc(C(=O)N[C@@H](CCC(=O)O)C(=O)O)cc1 | inactive
O=C(c1ccccc1)c1ccccc1 | inactive
O=C1NS(=O)(=O)c2ccccc21 | inactive
O=C(CCCN1CCC(O)(c2ccc(Cl)cc2)CC1)c1ccc(F)cc1 | inactive
OCC(CO)(CBr)CBr | inactive
CCCCC=O | inactive
CC(=O)Nc1ccc(O)cc1 | inactive
CCCCCCCCCCCCCCC | inactive
CCC(C)c1ccccc1O (stereo unspecified) | inactive
CS(=O)(=O)c1ccc([C@@H](CC2CCCC2)C(=O)Nc2cnccn2)cc1Cl | inactive
CCCCc1oc2ccccc2c1C(=O)c1cc(I)c(OCCN(CC)CC)c(I)c1 | inactive
CCCCC(CC)C(=O)O (stereo unspecified) | inactive
N=C(N)c1ccc(OCCCCCOc2ccc(C(=N)N)cc2)cc1 | inactive
Cc1[nH]nc2c1N=C(c1ccccc1Cl)c1cc([N+](=O)[O-])ccc1N2 | inactive
CCCCCCCCCCCCOS(=O)(=O)O | inactive
